A selection: hits, their analogues and other compounds. The true share with any hit is near 2.4%.
PGK inhibitor: T. brucei PGK inhibition | P07378 | PGK/GAPDH coupled, Kinase-Glo luminescence, 60 min | Potency, µM (highest dose often 57.5 µM), actives largely listed as inhibitors | 380,000 tested, 0.043% active | AID 602233; further: nearly all actives have a fitted effect of over 60% in size
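Recombinant glycosomal PGK reaction used 1,3-bisphosphoglycerate generated in-well by GAPDH (100nM final) in 100mM TEA pH 7.6, 5mM MgCl2, 0.01% Tween-20. After 60 minutes at room temperature, ATP was read by Kinase-Glo Plus luminescence end-point.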
Pol kappa inh-1: DNA polymerase kappa (human) inhibition; Q9UBT6; purified Pol kappa, fluorescent DNA synthesis assay, 10 min; Potency, µM (doses to about 107 µM), hits mostly inhibitors; 400,000 tested, 0.53% active; AID 588579
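Kinetic fluorescence readout at 0 and 10 min followed reaction start with substrate at 50 nM final. Beforehand, enzyme (10 nM Pol kappa) stood 15 min with compound at room temperature; buffer-only wells were negative controls.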
FEN1 inh-1: inhibitors of human flap endonuclease 1. 390,000 tested, 0.35% active. Recombinant FEN1 flap cleavage, fluorescence, 15 min. P39748. Potency, µM (doses to about 114 µM), most hits filed as inhibitors; further: nearly all actives have a fitted effect of over 65% in size
Target sequence (P39748 whole entry, looked up): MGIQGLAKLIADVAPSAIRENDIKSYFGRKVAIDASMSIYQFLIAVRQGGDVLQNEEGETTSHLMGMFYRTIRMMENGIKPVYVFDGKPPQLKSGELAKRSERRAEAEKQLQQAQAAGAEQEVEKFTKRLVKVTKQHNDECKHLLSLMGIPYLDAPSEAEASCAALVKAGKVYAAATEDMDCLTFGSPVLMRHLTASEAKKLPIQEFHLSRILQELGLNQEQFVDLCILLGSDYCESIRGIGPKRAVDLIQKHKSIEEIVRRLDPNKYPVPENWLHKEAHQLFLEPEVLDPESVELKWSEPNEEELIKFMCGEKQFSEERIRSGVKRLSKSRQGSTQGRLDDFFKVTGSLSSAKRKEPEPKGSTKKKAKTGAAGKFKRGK
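Nuclease activity of 10 nM FEN1 was measured after 15 min of room-temperature exposure to titrated compounds, by adding 50 nM flap substrate and reading plates at 0 and 15 min.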
Pol eta inh-1: blocks human DNA polymerase eta activity. Q9Y253. recombinant Pol eta, fluorescent DNA replication assay. Potency, µM (top dose mostly 114 µM), usual class: inhibitors. 390,000 tested, 1.2% active. AID 588591
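Pol eta (10 nM) was preincubated with compounds for 15 min at room temperature, after which fluorescent replication substrate (50 nM final) was added to start the reaction. Fluorescence was read kinetically at 0 and 10 min.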
Pol beta inh: DNA polymerase beta (human) inhibition; Pol beta primer extension/strand displacement, fluorescence kinetic; Potency, µM (series often up to 114 µM), usual class: inhibitors; 340,000 tested, 1.3% active; AID 485314
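Kinetic readout of DNA synthesis with strand displacement by Pol beta. Compound and 10 nM enzyme sit 15 min at room temperature; 50 nM substrate starts the reaction, read immediately and at 10 min.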
POLI inh: DNA polymerase iota (human) inhibition. Q9UNA4. Pol iota fluorescent replication assay, 10 min. Potency, µM (titrated, usually from 115 µM), actives largely listed as inhibitors. 390,000 tested, 1% active. AID 588590
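Pol iota at 10 nM preincubated 15 min with compounds at room temperature; reaction started with fluorescent substrate, 50 nM final. Fluorescence read kinetically at 0 and 10 min; buffer-only wells as negative control.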
TbPGK inh: TbPGK inhibition, hit validation; shares compounds with Pol kappa inh-1; TbPGK coupled GAPDH assay, Kinase-Glo luminescence; Potency, µM (titrated, usually from 57.5 µM), actives largely listed as inhibitors; 500 tested, 79% active; AID 686980; further: nearly all actives have a fitted effect of over 65% in size
POLI cherry-pick: Confirm cherry-picked inhibitors of human polymerase iota | Potency, µM, actives largely listed as inhibitors | shares compounds with Pol kappa inh-1 | 1,500 tested, 77% active | AID 720496 | Pol iota primer extension, TAMRA/BHQ fluorescence
Pol kappa inh-2: Pol kappa (human) inhibition, cherry-pick confirmation. AID 720501. shares compounds with Pol eta inh-1. 920 tested, 76% active. purified Pol-kappa, fluorescent strand-displacement substrate. Potency, µM, usual class: inhibitors
Pol eta inh-2: Pol eta (human) inhibition, cherry-pick confirmation. shares compounds with Pol eta inh-1. Pol eta primer extension, TAMRA/BHQ fluorescence, 10 min. Potency, µM, usual class: inhibitors. 2,600 tested, 64% active
FEN1 inh-2: confirmation of human FEN1 inhibitors; shares compounds with FEN1 inh-1; FEN1 flap cleavage, TAMRA/BHQ2 fluorogenic DNA substrate; Potency, µM, hits mostly inhibitors; 880 tested, 79% active; AID 720498; further: nearly all actives have a fitted effect of over 60% in size
Large screens that a line does not name were inactive (follow-up assays come after a bar, where shown). The call rests on the fitted dose curve; in most records, active means well fitted curve in the direction sought with a large enough effect; inconclusive means small, poorly fitted or top-dose-only effect, or another doubt; inactive means no such curve, though single readings can be large; an effect the other way counts as inactive or inconclusive.

O=C(C[n+]1cccc2cc(Cl)ccc21)c1ccc2ccccc2c1	none (no result: PGK inhibitor, Pol eta inh-1, Pol beta inh)
CC[C@@H]1C(c2cccc(C)c2)=NN(c2ccc(Br)cc2)[C@H]1C(=O)N1CCOC1=O	none (no result: PGK inhibitor, FEN1 inh-1, Pol eta inh-1, Pol beta inh, POLI inh)
Cc1cccc(NC(=O)CN2C(=O)N/C(=C\c3ccccc3OCc3ccc(C(=O)O)cc3)C2=O)c1	Pol kappa inh-1 inconclusive, FEN1 inh-1 inconclusive, Pol eta inh-1 inconclusive, Pol beta inh 50µM, POLI inh inconclusive | POLI cherry-pick 75 | FEN1 inh-2 76
Cc1ccc(NC(=O)CCn2c(=O)c3cccn3c3ccccc32)c(Cl)c1	none
COc1cc(OC)c(-c2c3cc(O)c(=O)cc-3oc3cc(O)c(O)cc23)cc1OC	PGK inhibitor inconclusive, Pol kappa inh-1 inconclusive, FEN1 inh-1 50µM, Pol beta inh 20µM (no result: Pol eta inh-1, POLI inh) | POLI cherry-pick 1.3 | Pol kappa inh-2 19 | Pol eta inh-2 67 | FEN1 inh-2 34
CCc1ccc(C(=O)c2cn(CC(=O)Nc3ccc4c(c3)OCO4)c3ccc(OC)cc3c2=O)cc1	FEN1 inh-1 32µM, Pol eta inh-1 45µM, Pol beta inh 10µM, POLI inh inconclusive | POLI cherry-pick 21 | Pol kappa inh-2 17 | Pol eta inh-2 inconclusive | FEN1 inh-2 67
COc1ccc2cc3[n+](cc2c1OC)CCc1cc2c(cc1-3)OCO2	FEN1 inh-1 inconclusive, POLI inh inconclusive | FEN1 inh-2 inconclusive
O=C1C=CC(=O)c2c(O)c(N3CCN(CCO)CC3)c(Cl)c(O)c21	PGK inhibitor inconclusive, Pol kappa inh-1 22µM, FEN1 inh-1 inconclusive, Pol eta inh-1 1.8µM, POLI inh 5.6µM (no result: Pol beta inh) | POLI cherry-pick 3.4 | Pol kappa inh-2 17 | Pol eta inh-2 17 | FEN1 inh-2 76
Cc1cc(C)c(S(=O)(=O)/N=C2/C=C(Sc3ncn[nH]3)C(=O)c3ccccc32)cc1C	PGK inhibitor inconclusive, Pol kappa inh-1 inconclusive, FEN1 inh-1 50µM, Pol eta inh-1 13µM, Pol beta inh 79µM, POLI inh 1µM | POLI cherry-pick 17 | Pol eta inh-2 24 | FEN1 inh-2 34
CCN(CC)CCOc1ccc2c(c1)C(=NO)c1cc(OCCN(CC)CC)ccc1-2	Pol kappa inh-1 inconclusive, FEN1 inh-1 12.6µM, Pol eta inh-1 inconclusive, Pol beta inh 39.8µM, POLI inh 20µM | POLI cherry-pick 75.2 | FEN1 inh-2 8.49
CCN(CC)c1ccc2nc3ccc(N)cc3[n+](-c3ccccc3)c2c1	PGK inhibitor inconclusive, Pol kappa inh-1 22µM, FEN1 inh-1 45µM, Pol eta inh-1 inconclusive, POLI inh 79µM (no result: Pol beta inh) | TbPGK inh 13µM | POLI cherry-pick 19 | Pol kappa inh-2 47 | Pol eta inh-2 76 | FEN1 inh-2 48
CNc1c2cccc(C)c2nc2c(C(=O)NCCN(C)C)cccc12	Pol kappa inh-1 8.91µM, FEN1 inh-1 2.82µM, Pol eta inh-1 3.55µM, POLI inh 11.2µM (no result: Pol beta inh) | POLI cherry-pick 2.99 | Pol eta inh-2 37.9 | FEN1 inh-2 2.69
CC(=O)Nc1sc2c(c1-c1nc3ccccc3s1)CCN(C(C)C)C2	Pol kappa inh-1 inconclusive, FEN1 inh-1 inconclusive, Pol eta inh-1 inconclusive, Pol beta inh 3.5µM, POLI inh inconclusive | POLI cherry-pick 19 | Pol kappa inh-2 12 | FEN1 inh-2 12
O=C1C=C(O)c2c(O)cc(O)c(O)c2C1=O	PGK inhibitor inconclusive, Pol kappa inh-1 2µM, FEN1 inh-1 3.5µM, Pol eta inh-1 1.6µM, POLI inh 3.5µM (no result: Pol beta inh) | TbPGK inh 8.2µM | POLI cherry-pick 3.8 | Pol eta inh-2 21 | FEN1 inh-2 21
N#C/C(=C\c1ccc(OCc2ccc(Cl)cc2)cc1)C(=O)Nc1cccc(C(=O)O)c1	PGK inhibitor inconclusive, FEN1 inh-1 inconclusive, Pol eta inh-1 inconclusive, Pol beta inh 32µM, POLI inh inconclusive | POLI cherry-pick 42 | Pol eta inh-2 76 | FEN1 inh-2 67
Cc1ccc(-c2nnc(Nc3ccc(Br)cc3)c3ccccc23)cc1S(=O)(=O)N1CCOCC1	none
COc1ccc(-c2nnc3ccc(SC(C)C)nn23)cc1OC	FEN1 inh-1 inconclusive (no result: PGK inhibitor, Pol eta inh-1, Pol beta inh)
O=C(O)CC(C(=O)O)N1C(=O)/C(=C/C=C/c2ccco2)SC1=S (stereo unspecified)	PGK inhibitor 4.47µM, FEN1 inh-1 inconclusive, Pol eta inh-1 0.891µM, Pol beta inh 0.794µM, POLI inh 1.58µM | TbPGK inh 2.91µM | POLI cherry-pick 5.32 | Pol eta inh-2 3.01 | FEN1 inh-2 10.7
O=C(Nc1ccc(NC(=O)c2ccco2)c(Cl)c1)c1ccc2c(c1)OCCO2	Pol kappa inh-1 inconclusive, Pol eta inh-1 inconclusive, Pol beta inh inconclusive, POLI inh inconclusive | POLI cherry-pick inconclusive
Cc1cc2[nH]c3c4ccccc4nc(C)c3c2cc1C	Pol kappa inh-1 79.4µM, FEN1 inh-1 inconclusive, POLI inh 14.1µM (no result: Pol beta inh) | POLI cherry-pick 42.3 | FEN1 inh-2 6.75
CN(C)/C=C1\SC(=S)N(c2ccc(Br)cc2)C1=O	Pol kappa inh-1 inconclusive, FEN1 inh-1 inconclusive, Pol eta inh-1 inconclusive, Pol beta inh inconclusive, POLI inh 40µM | POLI cherry-pick 19 | Pol eta inh-2 76 | FEN1 inh-2 34
COc1ccc(NC(=O)CN2C(=O)N/C(=C\c3cccn3-c3ccc(C(=O)NC#N)cc3)C2=O)cc1	none (no result: PGK inhibitor, Pol kappa inh-1, FEN1 inh-1, Pol eta inh-1, Pol beta inh, POLI inh) | POLI cherry-pick 42 | Pol kappa inh-2 19 | Pol eta inh-2 60 | FEN1 inh-2 43
CCOC(=O)c1cc2c(=O)n3ccccc3nc2n(Cc2ccco2)c1=NC(=O)c1c(F)cccc1Cl	Pol kappa inh-1 inconclusive, POLI inh inconclusive | FEN1 inh-2 inconclusive
CCC1CC=CC2C1C(=O)N(Cc1ccccc1)C2c1cc(C)ccc1F (stereo unspecified)	none (no result: PGK inhibitor, Pol eta inh-1, Pol beta inh)
N#CNC(=O)c1ccc(-n2cccc2/C=C2\NC(=O)N(CC(=O)Nc3ccc(F)cc3)C2=O)cc1	none (no result: PGK inhibitor, Pol kappa inh-1, FEN1 inh-1, Pol eta inh-1, Pol beta inh, POLI inh) | POLI cherry-pick 27 | Pol eta inh-2 48 | FEN1 inh-2 34
